Screen size: about 5,500 compounds; about 2,000 (36%) were called active. About 18% were inconclusive and are not listed. Rule as the data show it: active = normalized growth mostly below about 0.91 (no sharp cut-off); inconclusive = no clear call, values can overlap the other calls; inactive = mostly above about 0.92. The list shows a part of the results.
Test: chemical genetic growth profiling, strain panel (AID 1159580);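 also: tested at 20 µM; growth read once vehicle control cultures reached saturation at 30 °C; 1 = growth at the plate median or of vehicle wells; lower values mean less growth of the strain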
Conditions: growth OD

Measured: normalized growth

CC(=O)OCC[C@H](C)CCC=C(C)C
inactive: S. cerevisiae deletion strains, locus YJR043C, strain POL32, stronger effect = lower value 1.01 | S. cerevisiae deletion strains, locus YJR066W, strain TOR1, stronger effect = lower value 0.979 | S. cerevisiae deletion strains, locus YKL009W, strain mrt4, stronger effect = lower value 1.01 | S. cerevisiae deletion strains, locus YKL068W, stronger effect = lower value 1.03 | S. cerevisiae deletion strains, locus YKL085W, strain MDH1 (second series), stronger effect = lower value 1.01 | S. cerevisiae deletion strains, locus YKL085W, strain MDH1, stronger effect = lower value 1.01 | S. cerevisiae deletion strains, locus YKL160W, strain elf1, stronger effect = lower value 0.978 | S. cerevisiae deletion strains, locus YKL190W, strain CNB1, stronger effect = lower value 1.01 | S. cerevisiae deletion strains, locus YKR001C, strain vps1, stronger effect = lower value 1.03 | S. cerevisiae deletion strains, locus YKR026C, strain gcn3, stronger effect = lower value 0.994 | S. cerevisiae deletion strains, locus YKR091W, strain srl3, stronger effect = lower value 0.986 | S. cerevisiae deletion strains, locus YLL001W, strain dnm1, stronger effect = lower value 1.03 | S. cerevisiae deletion strains, locus YLL026W, stronger effect = lower value 1.03 | S. cerevisiae deletion strains, locus YLL041C, strain sdh2, stronger effect = lower value 1.02 | S. cerevisiae deletion strains, locus YLR027C, strain aat2, stronger effect = lower value 1.02 | S. cerevisiae deletion strains, locus YLR039C, strain RIC1, stronger effect = lower value 1.08 | S. cerevisiae deletion strains, locus YLR058C, strain SHM2, stronger effect = lower value 1.02 | S. cerevisiae deletion strains, locus YLR102C, strain apc9, stronger effect = lower value 1.02 | S. cerevisiae deletion strains, locus YLR113W, strain HOG1, stronger effect = lower value 1.05 | S. cerevisiae deletion strains, locus YLR221C, strain rsa3, stronger effect = lower value 1.04 | S. cerevisiae deletion strains, locus YLR258W, strain gsy2, stronger effect = lower value 1.03 | S. cerevisiae deletion strains, locus YLR262C, strain YPT6 (second series), stronger effect = lower value 0.991 | S. cerevisiae deletion strains, locus YLR262C, strain YPT6, stronger effect = lower value 1.09 | S. cerevisiae deletion strains, locus YLR268W, strain sec22, stronger effect = lower value 1.03 | S. cerevisiae deletion strains, locus YLR320W, strain mms22, stronger effect = lower value 1 | S. cerevisiae deletion strains, locus YLR330W, strain CHS5, stronger effect = lower value 1 | S. cerevisiae deletion strains, locus YLR342W, strain FKS1 (second series), stronger effect = lower value 1.01 | S. cerevisiae deletion strains, locus YLR342W, strain FKS1, stronger effect = lower value 0.975 | S. cerevisiae deletion strains, locus YLR357W, strain rsc2, stronger effect = lower value 0.981 | S. cerevisiae deletion strains, locus YLR370C, strain arc18, stronger effect = lower value 0.996 | S. cerevisiae deletion strains, locus YLR371W, strain rom2, stronger effect = lower value 1.02 | S. cerevisiae deletion strains, locus YLR384C, strain iki3, stronger effect = lower value 0.971 | S. cerevisiae deletion strains, locus YLR418C, strain cdc73, stronger effect = lower value 1.02 | S. cerevisiae deletion strains, locus YML016C, strain PPZ1, stronger effect = lower value 1.02 | S. cerevisiae deletion strains, locus YML032C, strain rad52, stronger effect = lower value 1.03 | S. cerevisiae deletion strains, locus YML120C, strain ndi1, stronger effect = lower value 0.988 | S. cerevisiae deletion strains, locus YML124C, strain tub3, stronger effect = lower value 1.02 | S. cerevisiae deletion strains, locus YMR058W, strain fet3, stronger effect = lower value 0.989 | S. cerevisiae deletion strains, locus YMR078C, strain ctf18, stronger effect = lower value 1.04 | S. cerevisiae deletion strains, locus YMR125W, strain sto1, stronger effect = lower value 0.985 | S. cerevisiae deletion strains, locus YMR129W, stronger effect = lower value 0.985 | S. cerevisiae deletion strains, locus YMR205C, strain PFK2, stronger effect = lower value 1.01 | S. cerevisiae deletion strains, locus YMR223W, strain ubp8, stronger effect = lower value 1.04 | S. cerevisiae deletion strains, locus YMR231W, strain pep5, stronger effect = lower value 0.983 | S. cerevisiae deletion strains, locus YMR307W, strain GAS1, stronger effect = lower value 1.05 | S. cerevisiae deletion strains, locus YNL067W, strain RPL9B, stronger effect = lower value 1.02 | S. cerevisiae deletion strains, locus YNL071W, strain lat1, stronger effect = lower value 0.989 | S. cerevisiae deletion strains, locus YNL153C, strain GIM3, stronger effect = lower value 1.01 | S. cerevisiae deletion strains, locus YNL183C, strain NPR1, stronger effect = lower value 0.991 | S. cerevisiae deletion strains, locus YNL209W, strain ssb2, stronger effect = lower value 0.979 | S. cerevisiae deletion strains, locus YNL233W, strain BNI4, stronger effect = lower value 1.01 | S. cerevisiae deletion strains, locus YNL248C, strain rpa49, stronger effect = lower value 0.984 | S. cerevisiae deletion strains, locus YNL250W, strain rad50, stronger effect = lower value 1.03 | S. cerevisiae deletion strains, locus YNL271C, strain bni1, stronger effect = lower value 1.02 | S. cerevisiae deletion strains, locus YNL298W, strain CLA4, stronger effect = lower value 1.05 | S. cerevisiae deletion strains, locus YNL307C, strain MCK1, stronger effect = lower value 1.04 | S. cerevisiae deletion strains, locus YNL322C, strain KRE1 (second series), stronger effect = lower value 0.974 | S. cerevisiae deletion strains, locus YNL322C, strain KRE1, stronger effect = lower value 1.01 | S. cerevisiae deletion strains, locus YNR049C, strain mso1, stronger effect = lower value 0.996 | S. cerevisiae deletion strains, locus YNR052C, strain pop2, stronger effect = lower value 1.01 | S. cerevisiae deletion strains, locus YOL012C, strain htz1 1.25 | S. cerevisiae deletion strains, locus YOL147C, strain pex11, stronger effect = lower value 1.03 | S. cerevisiae deletion strains, locus YOR001W, strain rrp6, stronger effect = lower value 1.02 | S. cerevisiae deletion strains, locus YOR061W, strain CKA2, stronger effect = lower value 1.01 | S. cerevisiae deletion strains, locus YOR069W, strain VPS5, stronger effect = lower value 1 | S. cerevisiae deletion strains, locus YOR070C, strain gyp1, stronger effect = lower value 0.994 | S. cerevisiae deletion strains, locus YOR080W, strain dia2, stronger effect = lower value 0.968 | S. cerevisiae deletion strains, locus YOR083W, strain WHI5, stronger effect = lower value 0.972 | S. cerevisiae deletion strains, locus YOR106W, strain vam3, stronger effect = lower value 0.971 | S. cerevisiae deletion strains, locus YOR136W, strain idh2, stronger effect = lower value 1.02 | S. cerevisiae deletion strains, locus YOR144C, strain elg1, stronger effect = lower value 1.03 | S. cerevisiae deletion strains, locus YOR184W, strain ser1, stronger effect = lower value 1.02 | S. cerevisiae deletion strains, locus YOR231W, strain MKK1, stronger effect = lower value 1.06 | S. cerevisiae deletion strains, locus YOR265W, strain rbl2, stronger effect = lower value 0.995 | S. cerevisiae deletion strains, locus YOR270C, strain vph1, stronger effect = lower value 1.03 | S. cerevisiae deletion strains, locus YOR290C, strain snf2, stronger effect = lower value 0.997 | S. cerevisiae deletion strains, locus YOR316C, strain cot1, stronger effect = lower value 1.02 | S. cerevisiae deletion strains, locus YPL051W, strain arl3, stronger effect = lower value 0.99 | S. cerevisiae deletion strains, locus YPL078C, strain atp4, stronger effect = lower value 0.967 | S. cerevisiae deletion strains, locus YPL106C, strain sse1, stronger effect = lower value 0.949 | S. cerevisiae deletion strains, locus YPL240C, strain hsp82, stronger effect = lower value 0.99 | S. cerevisiae deletion strains, locus YPL256C, strain CLN2, stronger effect = lower value 0.997 | S. cerevisiae deletion strains, locus YPR119W, strain clb2, stronger effect = lower value 1.02 | S. cerevisiae deletion strains, locus YPR141C, strain kar3, stronger effect = lower value 1.03 | S. cerevisiae deletion strains, locus YPR163C, strain tif3, stronger effect = lower value 1.02 | S. cerevisiae deletion strains, locus YPR167C, strain met16, stronger effect = lower value 1.02 | S. cerevisiae deletion strains, strain wtn01, stronger effect = lower value 1.02 | S. cerevisiae strains, strain wild type, stronger effect = lower value 1
